In PubChem BioAssay (NCI):
This is part of a sample that, as a whole, favours compounds with a hit. Of some 83,000 tested, about 20% had one in any assay.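 Cell lines were cultured in 96-well plates, exposed to a single compound concentration, and assessed for percent growth 48 hours later.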 Calls of active or inactive are those of the source. The calls were made as follows: active = growth percent below 10; inactive = the rest.

Experiments:
Test in all cases: NCI-60 one-dose screen, 48 h (100 = growth as untreated, 0 = no growth, -100 = all killed)
Conditions in all cases: 10 µM unless noted
NCI-H23 lung = system: NCI-H23 lung
NCI-H226 lung = system: NCI-H226 lung
NCI-H322M lung = system: NCI-H322M lung
HOP-62 NSCLC = system: HOP-62 NSCLC
NCI-H460 lung = system: NCI-H460 lung
NCI-H522 lung = system: NCI-H522 lung
A549/ATCC NSCLC = system: A549/ATCC NSCLC
786-0 renal = system: 786-0 renal
COLO 205 colon = system: COLO 205 colon
DU-145 prostate = system: DU-145 prostate
MALME-3M melanoma = system: MALME-3M melanoma
MDA-MB-231 breast = system: MDA-MB-231 breast
RXF 393 renal = system: RXF 393 renal
SF-268 CNS = system: SF-268 CNS
SF-295 CNS = system: SF-295 CNS
SF-539 CNS = system: SF-539 CNS
UACC-257 melanoma = system: UACC-257 melanoma
M14 melanoma = system: M14 melanoma
K-562 leukemia = system: K-562 leukemia

Measured: growth

CCNC(=O)c1ccc2c(c1)nc(-c1ccc(Cl)cc1)n2-c1cc(C(C)(C)C)[nH]n1
inactive: NCI-H23 lung 60% | NCI-H226 lung 46.9% | NCI-H322M lung 70.9% | HOP-62 NSCLC 47.3% | NCI-H460 lung 36.7% | NCI-H522 lung 32.3% | A549/ATCC NSCLC 48.6% | 786-0 renal 27.7% | COLO 205 colon 51.8% | DU-145 prostate 71.4% | MALME-3M melanoma 34.9% | MDA-MB-231 breast 64.3% | RXF 393 renal 36.2% | SF-268 CNS 51.6% | SF-295 CNS 16.4% | SF-539 CNS 32.6% | UACC-257 melanoma 79.1% | M14 melanoma 18.1%

COc1ccccc1CNCCCN1C(=O)c2ccc3c4c(ccc(c24)C1=O)C(=O)N(CCCNCCCN)C3=O
active: NCI-H23 lung -63.4% | NCI-H322M lung 1.95% | NCI-H460 lung -26.5% | NCI-H522 lung -75.6% | A549/ATCC NSCLC 9.81% | COLO 205 colon -87.8% | DU-145 prostate -1.55% | MALME-3M melanoma -41.9% | RXF 393 renal -36.9% | SF-268 CNS -0.397% | SF-539 CNS 8.47% | UACC-257 melanoma -74.4% | M14 melanoma -44.1%
inactive: NCI-H226 lung 38.7% | HOP-62 NSCLC 11.6% | 786-0 renal 11% | MDA-MB-231 breast 12.2% | SF-295 CNS 14.5%

COc1cc(C2C(C#N)=C(N)Oc3cc4c(cc32)OCO4)cc2c1OCO2 (centres undefined)
inactive: NCI-H322M lung 44.8% | HOP-62 NSCLC 28.2% | NCI-H460 lung 12.4% | A549/ATCC NSCLC 25.3% | 786-0 renal 31.1% | MALME-3M melanoma 52.6% | MDA-MB-231 breast 36.5% | SF-268 CNS 40.3% | UACC-257 melanoma 66.4%
active: NCI-H23 lung 8.48% | NCI-H226 lung 0.662% | NCI-H522 lung 5.81% | COLO 205 colon -42.1% | DU-145 prostate 6.37% | RXF 393 renal -12.1% | SF-295 CNS 9.43% | SF-539 CNS 2.43% | M14 melanoma -2.77%

COc1cccc(C2C(C#N)=C(N)Oc3cc4c(cc32)OCO4)c1 (centres undefined)
inactive: NCI-H322M lung 37.6% | HOP-62 NSCLC 22.7% | NCI-H522 lung 11.5% | A549/ATCC NSCLC 21.4% | 786-0 renal 29.9% | MALME-3M melanoma 39.8% | MDA-MB-231 breast 30.2% | SF-268 CNS 29.9% | UACC-257 melanoma 57.4%
active: NCI-H23 lung 9.81% | NCI-H226 lung -7.07% | NCI-H460 lung 7.64% | COLO 205 colon -47.1% | DU-145 prostate 1.58% | RXF 393 renal 2.45% | SF-295 CNS 7.47% | SF-539 CNS 4.53%

COc1cc(NC(=O)CSc2nc3ccc(Cl)cc3c(=O)n2-c2ccccc2)cc(OC)c1OC
inactive: NCI-H23 lung 102% | NCI-H226 lung 91.2% | NCI-H322M lung 99.8% | HOP-62 NSCLC 85.5% | NCI-H460 lung 98.2% | NCI-H522 lung 84.8% | A549/ATCC NSCLC 89% | 786-0 renal 92.1% | COLO 205 colon 116% | DU-145 prostate 102% | MALME-3M melanoma 88% | MDA-MB-231 breast 77.8% | RXF 393 renal 95% | SF-268 CNS 90.9% | SF-295 CNS 87.5% | SF-539 CNS 93.9% | UACC-257 melanoma 102% | M14 melanoma 94%

CCN(CC)c1ccc(/C=C2/NC(=O)NC2=O)cc1
active: COLO 205 colon 3.89% | SF-539 CNS 6.57% | M14 melanoma 8.99%
inactive: NCI-H23 lung 44.6% | NCI-H226 lung 81.5% | NCI-H322M lung 79.1% | HOP-62 NSCLC 53.4% | NCI-H460 lung 20.6% | NCI-H522 lung 14.5% | A549/ATCC NSCLC 59.1% | 786-0 renal 48% | DU-145 prostate 64.3% | MALME-3M melanoma 42% | MDA-MB-231 breast 57.5% | RXF 393 renal 50.3% | SF-268 CNS 57% | SF-295 CNS 23.6% | UACC-257 melanoma 72.9%

COc1ccc2nc3cc(Cl)ccc3c(NC(=O)CSc3ccc(Cl)cc3)c2c1
active: NCI-H23 lung -90% | NCI-H226 lung -44.4% | NCI-H322M lung -90.1% | HOP-62 NSCLC -99.5% | NCI-H460 lung -84.4% | NCI-H522 lung -96.5% | A549/ATCC NSCLC -69.4% | 786-0 renal -98.2% | COLO 205 colon -20.1% | DU-145 prostate -98.3% | K-562 leukemia -3.86% | MALME-3M melanoma -77.1% | MDA-MB-231 breast -69.3% | RXF 393 renal -99.1% | SF-268 CNS -88.9% | SF-295 CNS -86.2% | SF-539 CNS -91.9% | UACC-257 melanoma -90% | M14 melanoma -97.4%

Nc1c(N)c2ccccc2c2ccccc12
inactive: NCI-H23 lung 98.4% | NCI-H226 lung 92.2% | NCI-H322M lung 115% | HOP-62 NSCLC 95% | NCI-H460 lung 113% | NCI-H522 lung 111% | A549/ATCC NSCLC 105% | 786-0 renal 103% | COLO 205 colon 124% | DU-145 prostate 111% | MALME-3M melanoma 110% | MDA-MB-231 breast 85.3% | RXF 393 renal 109% | SF-268 CNS 115% | SF-295 CNS 100% | SF-539 CNS 94.6% | UACC-257 melanoma 106% | M14 melanoma 113%
